# Measured values as given in the supplement of paper PMC12282887.
# ± gives the standard deviation of the averaged measurements.
# What was measured:
# Assay in all cases: promoter activity interaction Z-score (Lux/OD deviation from empty-vector control); higher = stronger promoter induction by the compound
# [1] = system: E. coli BW25113 acrABp lux reporter
# Method in brief: (§1)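 E. coli BW25113 (wild type or marA, soxS or rob deletion) carrying low-copy luxCDABE promoter reporters grew in 40 µl LB Lennox in 384-well plates at 37°C. Each compound was tested at four 1:2 dilutions in biological duplicates. OD600 and luminescence were read every 30 min for 12 h. Areas were taken over 0–8 h (wild type) or 1–9 h (mutants), and wells below 10% of median growth area were removed. The score is the Z-transformed residual of growth-normalised luminescence fitted against the empty-vector control.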
# [2] = system: E. coli BW25113 marRABp lux reporter
# Method in brief: as §1
# [3] = system: E. coli BW25113 micFp lux reporter
# Method in brief: as §1
# [4] = system: E. coli BW25113 ompFp lux reporter
# Method in brief: as §1
# [5] = 11.9 µg/ml, genetic background: wild type
# [6] = 11.9 µg/ml, genetic background: ΔmarA
# [7] = 11.9 µg/ml, genetic background: Δrob
# [8] = 11.9 µg/ml, genetic background: ΔsoxS
# [9] = 23.7 µg/ml, genetic background: wild type
# [10] = 23.7 µg/ml, genetic background: ΔmarA
# [11] = 23.7 µg/ml, genetic background: Δrob
# [12] = 23.7 µg/ml, genetic background: ΔsoxS
# [13] = 47.4 µg/ml, genetic background: wild type
# [14] = 47.4 µg/ml, genetic background: ΔmarA
# [15] = 47.4 µg/ml, genetic background: Δrob
# [16] = 47.4 µg/ml, genetic background: ΔsoxS
# [17] = 94.8 µg/ml, genetic background: wild type
# [18] = 94.8 µg/ml, genetic background: ΔmarA
# [19] = 94.8 µg/ml, genetic background: Δrob
# [20] = 94.8 µg/ml, genetic background: ΔsoxS
compound,measurement,setting,value
NCCc1ccc(O)c(O)c1 [Dopamine],promoter activity interaction Z-score,[1]; [5],0.174 ± 0.27
same,promoter activity interaction Z-score,[1]; [6],-0.87 ± 0.6
same,promoter activity interaction Z-score,[1]; [7],-0.259 ± 0.25
same,promoter activity interaction Z-score,[1]; [8],0.316 ± 0.49
same,promoter activity interaction Z-score,[1]; [9],-0.0683 ± 0.28
same,promoter activity interaction Z-score,[1]; [10],-0.0201 ± 0.65
same,promoter activity interaction Z-score,[1]; [11],-0.428 ± 0.0062
same,promoter activity interaction Z-score,[1]; [12],-0.0876 ± 0.18
same,promoter activity interaction Z-score,[1]; [13],0.18 ± 0.084
same,promoter activity interaction Z-score,[1]; [14],-1.12 ± 0.53
same,promoter activity interaction Z-score,[1]; [15],-0.499 ± 0.094
same,promoter activity interaction Z-score,[1]; [16],-0.0203 ± 0.46
same,promoter activity interaction Z-score,[1]; [17],-0.304 ± 0.4
same,promoter activity interaction Z-score,[1]; [18],-0.754 ± 0.56
same,promoter activity interaction Z-score,[1]; [19],-0.623 ± 0.094
same,promoter activity interaction Z-score,[1]; [20],-0.852 ± 0.031
same,promoter activity interaction Z-score,[2]; [5],0.0994 ± 0.32
same,promoter activity interaction Z-score,[2]; [6],-0.339 ± 0.18
same,promoter activity interaction Z-score,[2]; [7],-0.285 ± 0.05
same,promoter activity interaction Z-score,[2]; [8],-0.021 ± 0.064
same,promoter activity interaction Z-score,[2]; [9],-0.265 ± 0.15
same,promoter activity interaction Z-score,[2]; [10],0.159 ± 0.52
same,promoter activity interaction Z-score,[2]; [11],0.121 ± 0.22
same,promoter activity interaction Z-score,[2]; [12],-0.3 ± 0.046
same,promoter activity interaction Z-score,[2]; [13],0.113 ± 0.12
same,promoter activity interaction Z-score,[2]; [14],-0.369 ± 0.073
same,promoter activity interaction Z-score,[2]; [15],-0.155 ± 0.3
same,promoter activity interaction Z-score,[2]; [16],-0.126 ± 0.099
same,promoter activity interaction Z-score,[2]; [17],-0.305 ± 0.37
same,promoter activity interaction Z-score,[2]; [18],0.217 ± 1.1
same,promoter activity interaction Z-score,[2]; [19],-0.642 ± 0.091
same,promoter activity interaction Z-score,[2]; [20],-0.61 ± 0.21
same,promoter activity interaction Z-score,[3]; [5],-0.0957 ± 0.4
same,promoter activity interaction Z-score,[3]; [6],-0.00669 ± 0.09
same,promoter activity interaction Z-score,[3]; [7],-0.0714 ± 0.048
same,promoter activity interaction Z-score,[3]; [8],-0.289 ± 0.13
same,promoter activity interaction Z-score,[3]; [9],0.149 ± 0.39
same,promoter activity interaction Z-score,[3]; [10],0.0171 ± 0.089
same,promoter activity interaction Z-score,[3]; [11],-0.0648 ± 0.13
same,promoter activity interaction Z-score,[3]; [12],-0.0534 ± 0.087
same,promoter activity interaction Z-score,[3]; [13],-0.077 ± 0.31
same,promoter activity interaction Z-score,[3]; [14],-0.0143 ± 0.025
same,promoter activity interaction Z-score,[3]; [15],-0.12 ± 0.027
same,promoter activity interaction Z-score,[3]; [16],-0.221 ± 0.014
same,promoter activity interaction Z-score,[3]; [17],-0.3274 ± 0.00091
same,promoter activity interaction Z-score,[3]; [18],0.0328 ± 0.11
same,promoter activity interaction Z-score,[3]; [19],-0.149 ± 0.093
same,promoter activity interaction Z-score,[3]; [20],-0.745 ± 0.067
same,promoter activity interaction Z-score,[4]; [5],0.401 ± 0.57
same,promoter activity interaction Z-score,[4]; [6],-0.363 ± 0.16
same,promoter activity interaction Z-score,[4]; [7],-0.182 ± 0.48
same,promoter activity interaction Z-score,[4]; [8],-0.36 ± 0.38
same,promoter activity interaction Z-score,[4]; [9],-0.18 ± 0.33
same,promoter activity interaction Z-score,[4]; [10],0.285 ± 0.88
same,promoter activity interaction Z-score,[4]; [11],-0.131 ± 0.68
same,promoter activity interaction Z-score,[4]; [12],-0.722 ± 0.37
